Hit rate of the full screen: of about 39,000 compounds, about 3,300 (8.5%) were called active. Shown is part of a subset that was picked to be rich in actives.

Here are results for 65 compounds from the antibiotic and cytotoxicity screens of Wong et al. (2023).

The assay has as its system HepG2. Briefly: cytotoxicity call (relative viability < 0.9). Conditions: 10 µM.
Consider `C[C@H](CO)N1C[C@H](C)[C@@H](CN(C)Cc2cncnc2)Oc2ncc(C#C[C@@H](C)O)cc2C1=O`, for which the cytotoxicity call is “inactive”.

With `COC(=O)CCCCCCC(=O)N/N=C/[C@H](O)[C@@H](O)[C@H](O[C@@H]1O[C@H](CO)[C@H](O)[C@H](O)[C@H]1O)[C@H](O)CO`, the cytotoxicity call was “inactive”.

Take `C[C@@H]1CN([C@@H](C)CO)S(=O)(=O)c2ccc(C#Cc3ccncc3)cc2O[C@@H]1CN(C)C(=O)Nc1ccc2c(c1)OCO2`: the cytotoxicity call was “active”.

As to `C[C@@H]1CN([C@H](C)CO)C(=O)c2cc(NC(=O)Nc3cccc4ccccc34)ccc2O[C@@H]1CN(C)Cc1ccc(-c2ccccc2)cc1`, the cytotoxicity call is “active”.

As for `COc1ccc(NC(=O)N(C)C[C@H]2OCCCC[C@@H](C)Oc3ccc(NS(=O)(=O)c4c(C)noc4C)cc3C(=O)N([C@@H](C)CO)C[C@H]2C)cc1`, the cytotoxicity call is “inactive”.

Regarding `C[C@H]1CN([C@@H](C)CO)C(=O)c2cc(NC(=O)Nc3ccccc3)ccc2O[C@@H]1CN(C)C(=O)Nc1cccc2ccccc12`, the cytotoxicity call is “inactive”.

`C[C@H]1CCCCO[C@H](CN(C)S(C)(=O)=O)[C@@H](C)CN([C@@H](C)CO)C(=O)c2cc(NS(=O)(=O)c3cn(C)cn3)ccc2O1`: the cytotoxicity call is “inactive”.

Consider `C[C@@H]1CN([C@H](C)CO)C(=O)c2cccc(NS(=O)(=O)c3cn(C)cn3)c2O[C@H]1CN(C)S(=O)(=O)c1ccccc1`, for which the cytotoxicity call was “inactive”.

As for `C[C@H]1CN([C@@H](C)CO)C(=O)c2cccc(NC(=O)Nc3cccc4ccccc34)c2O[C@H]1CN(C)S(=O)(=O)c1ccc(F)cc1`, the cytotoxicity call is “inactive”.

`C[C@H](CO)N1C[C@H](C)[C@H](CN(C)Cc2ccc(C(=O)Nc3ccccc3N)cc2)Oc2c(NC(=O)Nc3ccccc3)cccc2C1=O`: the cytotoxicity call is “inactive”.

As for `C[C@@H]1CCCCO[C@H](CN(C)Cc2ccc3c(c2)OCO3)[C@H](C)CN([C@@H](C)CO)C(=O)c2cc(NC(=O)Nc3ccccc3)ccc2O1`, the cytotoxicity call was “inactive”.

For the compound `Cc1ccc(S(=O)(=O)Nc2ccc3c(c2)C(=O)N([C@H](C)CO)C[C@H](C)[C@@H](CN(C)CC2CCCCC2)OCCCC[C@@H](C)O3)cc1`, the cytotoxicity call was “inactive”.

As for `C[C@@H]1CN([C@H](C)CO)C(=O)c2cc(NS(=O)(=O)c3ccc(Cl)cc3)ccc2O[C@@H](C)CCCCO[C@@H]1CN(C)S(=O)(=O)c1ccccc1`, the cytotoxicity call was “inactive”.

As for `C[C@@H]1CN([C@H](C)CO)C(=O)Cc2cc(NC(=O)Nc3cccc4ccccc34)ccc2O[C@H]1CN(C)Cc1ccc(-c2ccccc2)cc1`, the cytotoxicity call is “inactive”.

On to `C[C@H]1CCCCO[C@@H](CN(C)Cc2ccc(C(F)(F)F)cc2)[C@@H](C)CN([C@@H](C)CO)C(=O)c2cc(NC(=O)Nc3ccccc3)ccc2O1`, for which the cytotoxicity call is “active”.

`CN(C)c1nc2c([nH]1)c(=O)[nH]c(=O)n2C`: the cytotoxicity call was “inactive”.

Regarding `O=C(CCCN1CC=C(n2c(=O)[nH]c3ccccc32)CC1)c1ccc(F)cc1`, the cytotoxicity call was “inactive”.

Take `CCCNC(=O)N1C[C@H](O)COC[C@@H]2O[C@H](CC(=O)NCCCN3CCOCC3)CC[C@H]21`: the cytotoxicity call is “inactive”.

Consider `C[C@@H]1CCCCO[C@@H](CN(C)CC2CCCCC2)[C@@H](C)CN([C@@H](C)CO)C(=O)c2cc(NS(=O)(=O)c3ccc(Cl)cc3)ccc2O1`, for which the cytotoxicity call was “active”.

Consider `C[C@@H]1CCCCO[C@@H](CN(C)C(=O)Nc2cccc3ccccc23)[C@@H](C)CN([C@H](C)CO)C(=O)c2cc(NC(=O)c3ccncc3)ccc2O1`, for which the cytotoxicity call was “inactive”.

In the case of `Cn1cccc1C(=O)NCc1cn2c(n1)CN(S(C)(=O)=O)CC2`, the cytotoxicity call was “inactive”.

Turning to `C[C@@H]1CCCCO[C@H](CN(C)C(=O)Nc2ccc(F)cc2)[C@H](C)CN([C@H](C)CO)C(=O)c2cc(NC(=O)c3ccncc3)ccc2O1`, the cytotoxicity call is “inactive”.

As to `C[C@@H]1CN([C@@H](C)CO)C(=O)c2cccc(NS(C)(=O)=O)c2O[C@H]1CN(C)C(=O)Nc1ccc(F)cc1`, the cytotoxicity call is “inactive”.

On to `C[C@@H]1CN([C@H](C)CO)C(=O)c2cc(-c3cccnc3)cnc2O[C@H]1CN(C)Cc1ccc(Oc2ccccc2)cc1`, for which the cytotoxicity call is “inactive”.

For the compound `C[C@@H]1CCCCO[C@H](CN(C)Cc2ccc(Cl)c(Cl)c2)[C@@H](C)CN([C@@H](C)CO)C(=O)c2cc(NC(=O)CCC(F)(F)F)ccc2O1`, the cytotoxicity call is “inactive”.

In the case of `CC(C)NC(=O)N(C)C[C@H]1Oc2ccc(NC(=O)C3CCCCC3)cc2CC(=O)N([C@H](C)CO)C[C@H]1C`, the cytotoxicity call was “inactive”.

Consider `COc1ccc(NC(=O)Nc2ccc3c(c2)CC(=O)N([C@@H](C)CO)C[C@@H](C)[C@H](CN(C)Cc2ccc(Oc4ccccc4)cc2)O3)cc1`, for which the cytotoxicity call is “active”.

In the case of `O=C(Cc1ccncc1)Nc1ccc2c(c1)[C@@H]1C[C@H](CC(=O)N3CCc4ccccc4C3)O[C@H](CO)[C@@H]1O2`, the cytotoxicity call was “inactive”.

With `COCC#Cc1cnc2c(c1)C(=O)N([C@H](C)CO)C[C@@H](C)[C@@H](CN(C)C(=O)CCN1CCCCC1)O2`, the cytotoxicity call was “inactive”.

Take `COc1ccc(NC(=O)Nc2ccc3c(c2)[C@H]2C[C@@H](CC(=O)N4CCN(C)CC4)O[C@H](CO)[C@H]2O3)cc1`: the cytotoxicity call is “inactive”.

For the compound `O=C(NCC(=O)N1CCOCC1)c1ccccc1`, the cytotoxicity call was “inactive”.

For the compound `COc1ccc(COCC23Oc4ccccc4[C@H]([C@H]2COC(=O)c2ccccc2)n2c(c4ccccc4c(-c4ccccc4)c2=O)N3C)cc1`, the cytotoxicity call is “active”.

For `Cc1ccc(S(=O)(=O)Nc2ccc3c(c2)C(=O)N([C@@H](C)CO)C[C@@H](C)[C@@H](CN(C)CC2CC2)O3)cc1`, the cytotoxicity call is “inactive”.

Take `CN(C)c1nc(NCCO)c2cnn(C)c2n1`: the cytotoxicity call was “inactive”.

Consider `COc1ccc2c3c([nH]c2c1)[C@@H](CO)N(C[C@]13CCN(CC1)C(=O)Nc1cccc(c1)F)C(=O)c1ccc(cc1)F`, for which the cytotoxicity call is “inactive”.

With `COCC(=O)Nc1ccccc1C(=O)O`, the cytotoxicity call is “inactive”.

As to `C[C@@H]1CCCCO[C@H](CN(C)Cc2ccc(C(F)(F)F)cc2)[C@@H](C)CN([C@H](C)CO)C(=O)c2cc(NC(=O)c3ccccc3)ccc2O1`, the cytotoxicity call is “inactive”.

In the case of `C=CCNC(=O)[C@H]1[C@@H]2C(=O)O[C@@H](c3ccccc3)[C@@H](c3ccccc3)N2[C@@H](c2ccc(OCCO)cc2)[C@]12C(=O)Nc1ccc(C#CC3=CCCCC3)cc12`, the cytotoxicity call was “inactive”.

As to `C[C@@H]1CN([C@H](C)CO)C(=O)Cc2cc(NS(=O)(=O)c3ccc(Cl)cc3)ccc2O[C@H]1CN(C)Cc1ccc(C(F)(F)F)cc1`, the cytotoxicity call is “active”.

Regarding `Cc1ccc(S(=O)(=O)Nc2ccc3c(c2)C(=O)N([C@@H](C)CO)C[C@H](C)[C@H](CN(C)C(=O)Nc2c(C)noc2C)OCCCC[C@@H](C)O3)cc1`, the cytotoxicity call is “inactive”.

In the case of `CCCCCCCCCCCCCCCCCC(=O)NCCCCOn1c(CCCC)nc2c(N)nc3ccccc3c21`, the cytotoxicity call is “inactive”.

For the compound `C[C@H](CO)N1C[C@H](C)[C@@H](CN(C)C(=O)Nc2ccc(F)cc2)OCCCC[C@H](C)Oc2ccc(NS(=O)(=O)c3ccc(Cl)cc3)cc2C1=O`, the cytotoxicity call is “inactive”.

In the case of `C[C@@H]1CCCCO[C@@H](CN(C)CC2CC2)[C@@H](C)CN([C@H](C)CO)C(=O)c2cc(NC(=O)Nc3ccc(F)cc3)ccc2O1`, the cytotoxicity call was “inactive”.

In the case of `COc1ccc(NC(=O)Nc2ccc3c(c2)CC(=O)N([C@H](C)CO)C[C@H](C)[C@H](CN(C)CC2CCCCC2)O3)cc1`, the cytotoxicity call is “inactive”.

Consider `C[C@H](CO)N1C[C@H](C)[C@@H](CN(C)C(=O)Nc2ccc(C(F)(F)F)cc2)OCCCC[C@H](C)Oc2ccc(NS(=O)(=O)c3cn(C)cn3)cc2C1=O`, for which the cytotoxicity call was “inactive”.

Turning to `Cc1ccc(S(=O)(=O)Nc2ccc3c(c2)C(=O)N([C@@H](C)CO)C[C@@H](C)[C@@H](CN(C)Cc2ccc(Cl)c(Cl)c2)O3)cc1`, the cytotoxicity call was “active”.

On to `COC(=O)C1=C(C)NC(C)=C(C(=O)OCCN(C)Cc2ccccc2)C1c1cccc([N+](=O)[O-])c1.Cl` (stereo not drawn), for which the cytotoxicity call is “inactive”.

As to `COCC#Cc1ccc2c(c1)O[C@@H](CN(C)S(=O)(=O)c1ccc(F)cc1)[C@H](C)CN([C@@H](C)CO)S2(=O)=O`, the cytotoxicity call is “inactive”.

Take `C[C@@H]1CN([C@@H](C)CO)C(=O)c2c(c3ccccc3n2C)-c2ccccc2CO[C@H]1CN(C)C(=O)Nc1ccc(-c2ccccc2)cc1`: the cytotoxicity call was “inactive”.

With `C[C@H](CO)N1C[C@H](C)[C@@H](CN(C)C(=O)Nc2ccc(C(F)(F)F)cc2)OCCCC[C@H](C)Oc2ccc(NS(=O)(=O)c3ccccc3)cc2C1=O`, the cytotoxicity call was “inactive”.

Regarding `COc1ccc(CN(C)C[C@H]2OCCCC[C@H](C)Oc3ccc(NC(=O)Nc4ccc(OC)cc4)cc3C(=O)N([C@H](C)CO)C[C@H]2C)cc1`, the cytotoxicity call was “active”.

In the case of `C[C@H](CO)N1C[C@H](C)[C@@H](CN(C)Cc2ccc(Cl)c(Cl)c2)Oc2ccc(NC(=O)Nc3ccccc3)cc2C1=O`, the cytotoxicity call was “inactive”.

In the case of `CO[C@@H]1CN(C)C(=O)c2ccc(NS(=O)(=O)c3ccccc3)cc2OC[C@H](C)N(C(=O)NC(C)C)C[C@@H]1C`, the cytotoxicity call is “inactive”.

`CNC[C@@H]1Oc2cc(C#CC(C)(C)O)ccc2S(=O)(=O)N([C@@H](C)CO)C[C@H]1C`: the cytotoxicity call was “inactive”.

Regarding `C[C@@H]1CCCCO[C@H](CN(C)S(=O)(=O)c2cccs2)[C@@H](C)CN([C@@H](C)CO)C(=O)c2cc(NS(=O)(=O)c3cn(C)cn3)ccc2O1`, the cytotoxicity call was “inactive”.

Turning to `COc1ccc(S(=O)(=O)N(C)C[C@H]2Oc3ccc(NC(=O)Cc4ccccc4)cc3C(=O)N([C@H](C)CO)C[C@@H]2C)cc1`, the cytotoxicity call was “inactive”.

As to `C[C@H](CO)N1C[C@H](C)[C@H](CN(C)Cc2ccc(-c3ccccc3)cc2)Oc2ccc(NC(=O)Nc3ccc4c(c3)OCO4)cc2C1=O`, the cytotoxicity call is “inactive”.

Consider `C[C@@H]1CN([C@@H](C)CO)C(=O)Cc2cc(NS(=O)(=O)c3ccccc3)ccc2O[C@@H]1CN(C)Cc1ccc(Cl)c(Cl)c1`, for which the cytotoxicity call is “active”.

On to `C[C@@H]1CN([C@H](C)CO)C(=O)c2cccc(NC(=O)Nc3ccc4c(c3)OCO4)c2O[C@H]1CN(C)Cc1ccc(C(F)(F)F)cc1`, for which the cytotoxicity call was “active”.

Regarding `COc1ccc(S(=O)(=O)Nc2cccc3c2O[C@@H](CN(C)C(=O)Nc2c(C)noc2C)[C@H](C)CN([C@H](C)CO)C3=O)cc1`, the cytotoxicity call was “inactive”.

`O=C1c2ccccc2[C@](Cc2ccccc2I)(C(=O)NCc2ccccc2)[C@H](c2ccc(CO)cc2)N1Cc1ccccc1C(F)(F)F`: the cytotoxicity call is “inactive”.

On to `O=C(C[C@H]1CC[C@H]2[C@@H](COC[C@@H](O)CN2C(=O)Nc2ccc(Cl)c(Cl)c2)O1)NCc1ccncc1`, for which the cytotoxicity call was “inactive”.

With `COCCOC(=O)N1C(=O)[C@@]2(c3cc(C#CC4=CCCCC4)ccc31)[C@H](c1ccccc1OCCO)N1[C@H](c3ccccc3)[C@H](c3ccccc3)OC(=O)[C@H]1[C@@H]2C(=O)N1CCCCCCC1`, the cytotoxicity call was “inactive”.

Regarding `C[C@@H]1CN([C@@H](C)CO)C(=O)CCCn2nncc2CO[C@@H]1CN(C)C(=O)Nc1ccccc1C(F)(F)F`, the cytotoxicity call is “inactive”.

For `Cc1noc(C)c1NC(=O)N(C)C[C@H]1Oc2ccc(NC(=O)NC(C)C)cc2CC(=O)N([C@@H](C)CO)C[C@H]1C`, the cytotoxicity call is “inactive”.
